Results published in PubChem BioAssay AID485298 (National Center for Advancing Translational Sciences (NCATS), 2010).
Hit rate of the full screen: of about 320,000 compounds, about 740 (0.23%) were called active. Another 2% or so got no clear call; they are omitted. The call rests on the fitted dose curve; in most records, active means well fitted activation curve with a large enough effect; inconclusive means small, poorly fitted or top-dose-only effect; inactive means no such curve, though single readings can be large or run the other way. The full list was thinned out, with actives kept by preference.

experiment: qHTS Assay for Small Molecule Inhibitors of Mitochondrial Division or Activators of Mitochondrial Fusion; further: nearly all actives have a fitted effect of over 45% in size; on growth rescue (activation): % of control where 0% means no effect; settings: S. cerevisiae fusion-defective mutant growth rescue, CellTiterGlo 48 h; series mostly up to 46.1 µM; growth rescue (activation): at the top concentration
Excerpt: NIH Chemical Genomics Center [NCGC] NIH Molecular Libraries Probe Production centers Network [MLPCN] MLPCN Grant: MH081279-01 Assay Submitter (PI): Jodi M. Nunnari NCGC Assay Overview: The budding yeast S. cerevisiae is a powerful system to study mitochondrial fusion. Unlike other organisms, yeast cells without functional mitochondrial DNA (mtDNA) can be propagated and studied as long as they maintain a mitochondrial compartment and are provided with a fermentable carbon source. When mitochondrial fusion is blocked in yeast, mitochondrial tubules rapidly fragment and division continues unopposed. Under conditions where fusion is compromised in mammalian cells, nearly identical changes in mitochondrial structure have been observed. Thus, these findings indicate that steady state mitochondrial structure in cells is a characteristic and specific indicator of fusion activity. Mounting evidence has pointed to a connection between mitochondrial dynamics and apoptosis in mammalian cells. These studies indicate that in mammalian cells mitochondrial dynamics are more integrated into cellular processes than in yeast cells and have evolved not only to distribute the organelle but also to aid in the regulation of cellular homeostasis. Mitochondrial fusion proteins attenuate apoptosis by inhibiting the release of cytochrome c from mitochondria, in part by controlling cristae structures. Thus, small molecules that inhibit mitochondrial […] may promote apoptosis and potentially act as novel chemotherapeutics and stimulation of apoptosis has become an attractive target of anti-cancer therapies. To identify inhibitors of mitochondrial division, we exploit the growth phenotypes of mitochondrial fusion-defective mutants. The temperature sensitive fusion alleles, such as fzo1-1 and mgm1-5, cause mitochondrial membranes to fragment in cells under non-permissive conditions and cells lose mtDNA, and are unable to grow in the presence of non-fermentable carbon source glycerol. Inhibiting mitochondrial division rescues growth. We have developed and optimized a luminescence cell viability assay in 1536 well format for the identification of inhibitors in the yeast mitochondrial fusion-defective assay.
The yeast glycerol stocks where kindly supplied by the laboratory of Dr. Jodi Nunnari, University of California, Davis. All yeast glycerol stock solutions were stored in single use aliquots at -80C. The CellTiterGlo luminescence reagent, containing luciferase and luciferin, were purchased from Promega, and the reagents were stored according to manufacturer's instructions. The Buffer components for the YPEG yeast growth medium were purchased from Sigma-Aldrich (St. Louis, MO). YPEG growth medium: 1% (w/v) yeast extract, 2% (w/v) Bacto-peptone, 3% Ethanol, 3% glycerol, 0.4mM Tryptophan, 0.36mM Adenine. qHTS Assay Protocol: 1.#Dispense 2.5 ul yeast growth medium per 1536 well plate. 2.#Transfer 23 nl per well of compound to plate. 3.#Dispense 2.5 ul yeast solution at appropriate seeding density per well. 4.#Incubate for 48 hours at 37C. 5.#Dispense 5 ul of CellTiterGlow solution per well. 6.#Incubate at ambient for 10 minutes. 7.#Read using bio-luminescence protocol on Viewlux.
Potency means the concentration at half of the fitted maximal effect.

Growth rescue (activation), inactive:
COc1cc(C2NC(=O)NC(c3ccccc3)=C2C(C)=O)c(Br)cc1OCC(N)=O (configuration not stated) 2.71%, CCc1c(C)[nH]c(=S)c(C#N)c1C 0.532%, Nc1ncnc2c1c(I)cn2[C@@H]1C[C@H](N)[C@@H](O)[C@H]1O -0.615%, CCN(CC)c1ccc(NC(=O)CN2CCN(CC(=O)Nc3ccc(Cl)cc3)CC2)cc1 1.98%, CN(C)S(=O)(=O)c1ccc(C(=O)NCC2(N3CCOCC3)CCCCC2)cc1 -7.31%, CC(CN1CCOCC1)OC(=O)c1ccc(C(C)(C)C)cc1 (configuration not stated) 6.51%, COc1ccccc1N(C)S(=O)(=O)c1ccc(C(=O)NC2CCCCCC2)cc1 -3.35%, CC(C)(C)Cc1nnc(NC(=O)c2cc(-c3ccccc3)nc3ccccc23)s1 4.92%, CCCCCc1ccc(-c2ccc(OCC)cc2)nc1 -3.67%, CC1CCN(c2ccc(-c3ccc(NC(=O)c4ccco4)cc3)nn2)CC1 13.5%, Cc1cccc(NC(c2cccc(F)c2)c2ccc3ccc(C)nc3c2O)n1 (configuration not stated) 2.76%, O=C(CN1CCSCC1)N/N=C/c1ccc(F)cc1 -0.82%, CC1CC2C3CCC4=CC(=O)C=C[C@]4(C)[C@@]3(F)[C@@H](O)C[C@]2(C)[C@@]1(O)C(=O)CO (some centres not stated) -2.79%, CCCC(C)NC(=O)C1CCN(C(=O)C2CC(=O)N(c3ccc(C)cc3)C2)CC1 (configuration not stated) -4.72%, O=C1Nc2ccccc2/C1=C/c1ccnc2ccccc12 6.69%, COCCNC(=S)N/N=C/c1c(C)[nH]c2ccccc12 -4.82%, O=C(Nc1ncc2c(n1)CC(c1ccco1)CC2=O)c1ccc(Cl)cc1 (configuration not stated) 6.99%, COc1cccc(-n2c(=O)c3c(C)c(C(=O)N(C)C)sc3n(CC(=O)NCCc3ccc(OC)c(OC)c3)c2=O)c1 -2.48%, OCC[C@H]1C[C@H](O)[C@@H](O)[C@]2(CCc3ccccc3O2)O1 -1%, CCCCN(C)CCCNC(=O)c1cc(-c2cccs2)nc2ccccc12 -16.6%, CC(=O)Nc1ccc(S(=O)(=O)NCCc2ccccc2)cc1 -2.71%, COc1ccc(C(=O)N2CC3(C)CC2CC(C)(C)C3)cc1OC (configuration not stated) 2.86%, CCOC(=O)[C@@H]1[C@H]2COc3ccc(Br)cc3[C@H]2N2C(=O)N(c3ccc(Cl)cc3)C(=O)[C@@]12C 9.23%, Cc1ccc(S(=O)(=O)/N=C(/NC(=S)Nc2c(C)n(C)n(-c3ccccc3)c2=O)c2ccccc2)cc1 0.193%, O=C(NC1CCCC1)C(c1ccco1)N(C(=O)c1ccco1)c1ccc(F)cc1 (configuration not stated) 0.928%, O=C(NCCCCCCCCCNC(=O)C(F)(F)F)C(F)(F)F 3.56%, COc1ccc(CNC(=O)CNC(=O)c2sc3ccccc3c2Cl)cc1OC -3.78%, CN(c1ccccc1)S(=O)(=O)c1cc(C(=O)OCC(=O)N2CCN(C(=O)c3ccco3)CC2)ccc1Cl 5.81%, CCCCNC(=O)C1CCC(CNS(=O)(=O)c2ccc(NC(C)=O)cc2)CC1 (configuration not stated) -18.1%, COc1ccc([C@H]2CC(=O)C=C(c3ccc(CO)cc3)C2)cc1 10.6%, CCCCCc1ccc(-c2cn(Cc3ccc4ccccc4c3)nn2)cc1 1.57%, CN(C)C(=O)c1ccc(NC(=O)c2ccccc2-c2ccccc2)cc1 -1.29%, COc1ccc(CCNC(=O)CN2C(=O)CCSc3ccccc32)c(OC)c1 -10.5%, COc1ccc(-n2c(SCC(=O)Nc3ccc(Cl)c(C)c3)nc3n[nH]c(C)c3c2=N)cc1 1.03%, Cc1c(C(=O)N2CCCc3ccccc32)sc2nc(-c3ccccc3)cn12 8.21%, Cc1c(C(=O)N2CCCc3ccccc32)oc2ccccc12 13.2%, Cc1cc(F)ccc1S(=O)(=O)Nc1ncnc2scc(-c3ccc(F)cc3)c12 -7.34%, CCc1ccc(N(C(=O)c2csnn2)C(C(=O)NC2CCCCC2)c2cccnc2)cc1 (configuration not stated) 12%, C=C(C)C1CC=C(C)/C(=N\NC(=O)CNc2ccccc2OC)C1 (configuration not stated) 24.6%, O=S(=O)(Nc1ccc2nc(N3CCOCC3)sc2c1)c1ccccc1 9.86%, O=C(c1ccc(S(=O)(=O)c2ccccc2)cc1)N1CCCCCC1 0.467%, CCOC(=O)c1c(CNCc2ccccc2F)c2sc(C)cc2n1C -0.808%, COc1ccccc1NC(=O)c1cc(S(=O)(=O)NCCc2ccccc2)ccc1F -4.24%, CCCC[C@]12Cc3cc(OC)c(OC)cc3C(O1)C1=C(CC3(CCCCC3)OC1=O)O2 -0.167% [at 9.22 µM]

Potency, active:
O=C(N/N=C/c1c(Cl)[nH]c2ccccc12)c1sc2ccccc2c1Cl 15.8 µM, Cc1ccc(N2CCN(C3=NC(=O)/C(=C\c4cccs4)S3)CC2)cc1 22.4 µM, Cc1cccc(-c2nc(Nc3ccc(O)cc3)c3ccccc3n2)c1 35.5 µM, O=C(CO/N=C/c1ccc(OC(F)F)cc1)NCc1ccc(F)cc1 6.31 µM, CN(C)C(=O)c1ccc2c(c1)C1C3CCC(C3)C1C(c1ccccc1)N2 (configuration not stated) 12.6 µM, O=C(c1ccc(CSc2ccccc2)cc1)N1CCCCCC1 10 µM, COCCCNC(=O)c1ccc(CNS(=O)(=O)c2ccc(NC(C)=O)cc2)cc1 0.631 µM, Cc1ccc(-n2c(SCC(=O)Nc3ncc(Cl)cc3Cl)nc3ccccc32)cc1 15.8 µM
